From ChEMBL document CHEMBL1961873, “Compounds: GSK PKIS; Assays: Nanosyn kinase panel” (2012)

Assays:
[1] = target: Ribosomal protein S6 kinase alpha-6 (Homo sapiens) (UniProt Q9UK32); conditions: at 1 µM;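 also: each value is a mean inhibition of RSK4 from a GSK PKIS panel screen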
[2] = target: T1, Serine/threonine-protein kinase Sgk1 (Homo sapiens) (UniProt O00141); conditions: at 0.1 µM
T1 sequence (whole entry): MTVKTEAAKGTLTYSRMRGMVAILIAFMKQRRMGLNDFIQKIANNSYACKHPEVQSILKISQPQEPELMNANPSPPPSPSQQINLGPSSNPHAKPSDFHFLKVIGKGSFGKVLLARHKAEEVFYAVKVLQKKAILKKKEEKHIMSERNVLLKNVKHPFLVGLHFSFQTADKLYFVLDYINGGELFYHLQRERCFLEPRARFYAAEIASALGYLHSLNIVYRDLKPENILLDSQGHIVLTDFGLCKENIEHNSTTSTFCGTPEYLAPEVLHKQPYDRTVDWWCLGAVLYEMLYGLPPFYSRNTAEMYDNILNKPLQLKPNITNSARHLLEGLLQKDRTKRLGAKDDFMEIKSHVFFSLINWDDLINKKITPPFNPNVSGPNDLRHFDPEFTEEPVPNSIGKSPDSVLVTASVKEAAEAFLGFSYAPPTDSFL

[3] = target: T1, Serine/threonine-protein kinase Sgk1 (Homo sapiens); conditions: at 1 µM
[4] = target: T2, Serine/threonine-protein kinase Sgk2 (Homo sapiens) (UniProt Q9HBY8); conditions: at 0.1 µM
T2 sequence (whole entry): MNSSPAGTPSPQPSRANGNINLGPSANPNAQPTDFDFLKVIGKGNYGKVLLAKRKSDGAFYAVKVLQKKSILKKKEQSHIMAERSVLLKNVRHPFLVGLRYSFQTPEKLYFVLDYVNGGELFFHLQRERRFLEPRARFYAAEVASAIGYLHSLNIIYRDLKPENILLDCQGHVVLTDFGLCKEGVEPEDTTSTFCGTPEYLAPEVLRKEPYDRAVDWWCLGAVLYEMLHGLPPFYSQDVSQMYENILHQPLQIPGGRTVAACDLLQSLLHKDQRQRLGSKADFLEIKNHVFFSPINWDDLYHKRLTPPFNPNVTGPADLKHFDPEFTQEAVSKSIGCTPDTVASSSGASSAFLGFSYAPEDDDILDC

[5] = target: T2, Serine/threonine-protein kinase Sgk2 (Homo sapiens); conditions: at 1 µM
[6] = target: T3, Serine/threonine-protein kinase Sgk3 (Homo sapiens) (UniProt Q96BR1); conditions: at 0.1 µM
T3 sequence (whole entry): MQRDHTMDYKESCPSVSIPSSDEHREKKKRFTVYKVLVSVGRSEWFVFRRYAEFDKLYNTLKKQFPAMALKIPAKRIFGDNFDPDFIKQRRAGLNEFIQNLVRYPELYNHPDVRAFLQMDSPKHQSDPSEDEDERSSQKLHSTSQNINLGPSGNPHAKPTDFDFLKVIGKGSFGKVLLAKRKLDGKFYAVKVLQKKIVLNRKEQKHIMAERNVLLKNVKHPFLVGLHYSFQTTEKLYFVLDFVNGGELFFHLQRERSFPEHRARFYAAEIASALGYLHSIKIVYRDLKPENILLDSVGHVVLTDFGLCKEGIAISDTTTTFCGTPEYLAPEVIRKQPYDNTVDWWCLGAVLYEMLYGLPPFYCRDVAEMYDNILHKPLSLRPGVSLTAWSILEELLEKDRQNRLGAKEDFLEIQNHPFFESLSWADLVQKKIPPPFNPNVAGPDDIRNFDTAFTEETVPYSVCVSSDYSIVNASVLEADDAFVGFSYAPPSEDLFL

[7] = target: T3, Serine/threonine-protein kinase Sgk3 (Homo sapiens); conditions: at 1 µM
[8] = target: 5'-AMP-activated protein kinase catalytic subunit alpha-1 (Homo sapiens) (UniProt Q13131); conditions: at 0.1 µM
[9] = target: 5'-AMP-activated protein kinase catalytic subunit alpha-1 (Homo sapiens) (UniProt Q13131); conditions: at 1 µM
[10] = target: 5'-AMP-activated protein kinase catalytic subunit alpha-2 (Homo sapiens) (UniProt P54646); conditions: at 0.1 µM
[11] = target: 5'-AMP-activated protein kinase catalytic subunit alpha-2 (Homo sapiens) (UniProt P54646); conditions: at 1 µM
[12] = target: T4, NUAK family SNF1-like kinase 1 (Homo sapiens) (UniProt O60285); conditions: at 0.1 µM
T4 sequence (whole entry): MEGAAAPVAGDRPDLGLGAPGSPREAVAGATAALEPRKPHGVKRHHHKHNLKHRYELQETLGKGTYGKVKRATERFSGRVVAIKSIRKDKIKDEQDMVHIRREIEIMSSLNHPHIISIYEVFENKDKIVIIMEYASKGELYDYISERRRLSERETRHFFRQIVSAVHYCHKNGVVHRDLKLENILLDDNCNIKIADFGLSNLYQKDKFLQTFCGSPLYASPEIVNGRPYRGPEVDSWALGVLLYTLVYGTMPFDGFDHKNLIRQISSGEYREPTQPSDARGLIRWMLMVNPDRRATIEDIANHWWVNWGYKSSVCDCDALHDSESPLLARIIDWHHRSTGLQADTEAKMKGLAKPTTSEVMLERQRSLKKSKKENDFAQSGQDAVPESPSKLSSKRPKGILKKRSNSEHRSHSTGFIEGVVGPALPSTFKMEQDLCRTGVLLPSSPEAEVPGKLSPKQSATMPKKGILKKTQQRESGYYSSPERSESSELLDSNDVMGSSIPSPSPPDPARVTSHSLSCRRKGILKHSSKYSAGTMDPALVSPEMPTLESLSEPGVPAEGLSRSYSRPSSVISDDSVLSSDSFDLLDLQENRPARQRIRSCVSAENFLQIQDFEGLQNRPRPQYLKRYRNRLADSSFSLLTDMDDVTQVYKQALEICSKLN

[13] = target: T4, NUAK family SNF1-like kinase 1 (Homo sapiens); conditions: at 1 µM
[14] = target: T5, Serine/threonine-protein kinase BRSK1 (Homo sapiens) (UniProt Q8TDC3); conditions: at 0.1 µM
T5 sequence (whole entry): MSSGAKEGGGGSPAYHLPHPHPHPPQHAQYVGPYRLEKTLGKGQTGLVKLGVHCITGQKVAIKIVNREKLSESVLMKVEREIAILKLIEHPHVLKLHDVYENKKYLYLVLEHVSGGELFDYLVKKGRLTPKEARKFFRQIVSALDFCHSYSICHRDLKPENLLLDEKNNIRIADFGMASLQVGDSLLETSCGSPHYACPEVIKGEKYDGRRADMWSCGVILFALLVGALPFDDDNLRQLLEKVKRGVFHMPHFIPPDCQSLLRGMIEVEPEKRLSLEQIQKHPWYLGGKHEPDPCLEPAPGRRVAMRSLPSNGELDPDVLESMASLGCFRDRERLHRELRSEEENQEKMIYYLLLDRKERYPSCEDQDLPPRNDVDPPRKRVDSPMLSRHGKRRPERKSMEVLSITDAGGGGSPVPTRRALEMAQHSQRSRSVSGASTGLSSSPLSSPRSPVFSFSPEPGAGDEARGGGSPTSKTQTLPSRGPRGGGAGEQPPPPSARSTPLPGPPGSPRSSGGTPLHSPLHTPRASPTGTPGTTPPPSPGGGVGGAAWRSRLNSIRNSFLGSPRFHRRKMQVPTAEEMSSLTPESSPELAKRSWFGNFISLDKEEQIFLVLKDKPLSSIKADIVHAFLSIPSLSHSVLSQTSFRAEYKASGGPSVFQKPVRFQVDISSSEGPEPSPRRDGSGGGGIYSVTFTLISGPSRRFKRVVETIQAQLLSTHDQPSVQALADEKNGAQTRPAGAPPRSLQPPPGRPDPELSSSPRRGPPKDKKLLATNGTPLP

[15] = target: T5, Serine/threonine-protein kinase BRSK1 (Homo sapiens); conditions: at 1 µM
[16] = target: T6, Serine/threonine-protein kinase BRSK2 (Homo sapiens) (UniProt Q8IWQ3); conditions: at 0.1 µM
T6 sequence (whole entry): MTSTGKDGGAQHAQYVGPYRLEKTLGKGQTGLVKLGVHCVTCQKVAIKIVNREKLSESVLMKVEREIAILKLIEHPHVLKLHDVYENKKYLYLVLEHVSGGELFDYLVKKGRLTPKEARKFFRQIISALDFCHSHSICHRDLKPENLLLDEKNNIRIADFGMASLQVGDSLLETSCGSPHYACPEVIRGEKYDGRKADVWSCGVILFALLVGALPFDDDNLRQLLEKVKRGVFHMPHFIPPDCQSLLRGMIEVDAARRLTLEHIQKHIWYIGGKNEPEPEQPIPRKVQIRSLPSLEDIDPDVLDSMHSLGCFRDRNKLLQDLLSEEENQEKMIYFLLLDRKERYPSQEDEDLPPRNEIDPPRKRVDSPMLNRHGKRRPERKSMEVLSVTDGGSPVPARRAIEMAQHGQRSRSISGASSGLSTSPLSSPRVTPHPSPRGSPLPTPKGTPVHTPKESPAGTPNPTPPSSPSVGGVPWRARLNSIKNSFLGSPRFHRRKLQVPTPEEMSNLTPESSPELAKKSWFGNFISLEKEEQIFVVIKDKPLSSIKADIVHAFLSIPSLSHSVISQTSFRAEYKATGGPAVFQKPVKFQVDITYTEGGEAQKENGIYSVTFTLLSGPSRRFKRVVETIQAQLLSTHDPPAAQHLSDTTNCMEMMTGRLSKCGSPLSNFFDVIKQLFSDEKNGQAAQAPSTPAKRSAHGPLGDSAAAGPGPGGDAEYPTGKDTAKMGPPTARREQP

[17] = target: T6, Serine/threonine-protein kinase BRSK2 (Homo sapiens); conditions: at 1 µM
[18] = target: Calcium/calmodulin-dependent protein kinase type 1D (Homo sapiens) (UniProt Q8IU85); conditions: at 0.1 µM
[19] = target: Calcium/calmodulin-dependent protein kinase type 1D (Homo sapiens) (UniProt Q8IU85); conditions: at 1 µM
[20] = target: Calcium/calmodulin-dependent protein kinase type II subunit alpha (Homo sapiens) (UniProt Q9UQM7); conditions: at 0.1 µM;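 also: reported values are averages (mean inhibition of CAMK2A)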
Sequence of Calcium/calmodulin-dependent protein kinase type II subunit alpha (Homo sapiens) (Q9UQM7 whole entry): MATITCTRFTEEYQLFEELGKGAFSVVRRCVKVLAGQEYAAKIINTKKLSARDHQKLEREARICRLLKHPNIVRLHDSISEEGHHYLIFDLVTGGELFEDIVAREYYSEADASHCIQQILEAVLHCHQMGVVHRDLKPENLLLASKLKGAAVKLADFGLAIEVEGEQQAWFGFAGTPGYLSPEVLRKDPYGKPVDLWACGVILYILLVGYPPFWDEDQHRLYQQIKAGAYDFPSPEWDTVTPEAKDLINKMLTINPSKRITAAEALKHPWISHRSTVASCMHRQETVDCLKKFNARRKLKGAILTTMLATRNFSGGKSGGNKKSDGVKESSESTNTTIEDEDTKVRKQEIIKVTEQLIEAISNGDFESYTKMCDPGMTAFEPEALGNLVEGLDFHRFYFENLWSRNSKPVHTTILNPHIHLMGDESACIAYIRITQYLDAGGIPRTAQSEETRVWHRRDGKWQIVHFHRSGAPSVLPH

Sequence of Calcium/calmodulin-dependent protein kinase type 1D (Homo sapiens) (Q8IU85 whole entry, looked up): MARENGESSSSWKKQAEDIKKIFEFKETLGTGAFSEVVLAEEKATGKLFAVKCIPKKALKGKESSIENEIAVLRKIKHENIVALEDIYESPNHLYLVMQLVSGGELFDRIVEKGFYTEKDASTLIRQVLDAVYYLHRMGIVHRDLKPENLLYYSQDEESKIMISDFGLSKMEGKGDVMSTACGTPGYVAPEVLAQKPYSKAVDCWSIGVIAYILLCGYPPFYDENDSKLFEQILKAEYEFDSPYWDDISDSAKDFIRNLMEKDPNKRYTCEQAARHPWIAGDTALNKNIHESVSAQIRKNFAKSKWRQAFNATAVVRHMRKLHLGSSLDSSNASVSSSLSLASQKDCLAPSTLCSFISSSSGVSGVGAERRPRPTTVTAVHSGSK
Sequence of Ribosomal protein S6 kinase alpha-6 (Homo sapiens) (Q9UK32 whole entry): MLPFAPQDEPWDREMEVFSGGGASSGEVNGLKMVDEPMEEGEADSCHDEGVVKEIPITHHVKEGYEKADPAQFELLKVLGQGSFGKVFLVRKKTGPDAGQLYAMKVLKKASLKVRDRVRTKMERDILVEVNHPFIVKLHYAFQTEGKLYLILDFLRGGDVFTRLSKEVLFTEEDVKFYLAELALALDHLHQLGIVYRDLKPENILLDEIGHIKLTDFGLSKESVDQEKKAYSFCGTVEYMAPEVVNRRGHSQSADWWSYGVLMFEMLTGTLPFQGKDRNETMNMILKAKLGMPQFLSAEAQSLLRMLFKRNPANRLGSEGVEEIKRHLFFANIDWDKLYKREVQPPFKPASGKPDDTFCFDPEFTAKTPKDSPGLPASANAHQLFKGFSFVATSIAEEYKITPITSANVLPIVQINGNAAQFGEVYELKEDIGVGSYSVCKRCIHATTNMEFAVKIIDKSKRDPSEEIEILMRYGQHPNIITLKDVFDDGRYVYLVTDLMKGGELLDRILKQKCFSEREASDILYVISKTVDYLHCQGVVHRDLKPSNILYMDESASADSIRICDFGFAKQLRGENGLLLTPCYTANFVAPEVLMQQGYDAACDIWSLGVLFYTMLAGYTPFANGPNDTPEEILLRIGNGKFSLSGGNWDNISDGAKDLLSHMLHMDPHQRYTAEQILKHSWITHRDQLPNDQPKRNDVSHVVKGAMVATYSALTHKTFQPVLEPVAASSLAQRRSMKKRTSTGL
Sequence of 5'-AMP-activated protein kinase catalytic subunit alpha-2 (Homo sapiens) (P54646 whole entry, looked up): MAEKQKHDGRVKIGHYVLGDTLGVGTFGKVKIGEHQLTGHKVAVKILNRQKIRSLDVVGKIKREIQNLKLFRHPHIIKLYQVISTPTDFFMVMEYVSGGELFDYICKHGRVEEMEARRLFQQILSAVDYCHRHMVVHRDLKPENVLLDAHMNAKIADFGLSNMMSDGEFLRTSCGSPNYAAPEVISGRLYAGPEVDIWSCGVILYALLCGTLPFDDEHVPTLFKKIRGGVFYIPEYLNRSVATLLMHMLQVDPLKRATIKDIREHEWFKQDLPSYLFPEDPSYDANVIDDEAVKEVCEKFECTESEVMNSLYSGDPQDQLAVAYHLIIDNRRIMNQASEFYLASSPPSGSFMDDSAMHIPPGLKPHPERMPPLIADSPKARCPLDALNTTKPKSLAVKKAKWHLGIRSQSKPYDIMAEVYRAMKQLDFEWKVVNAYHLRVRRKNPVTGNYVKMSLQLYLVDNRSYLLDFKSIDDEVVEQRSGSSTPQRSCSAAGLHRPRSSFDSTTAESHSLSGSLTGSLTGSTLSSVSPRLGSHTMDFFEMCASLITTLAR
Sequence of 5'-AMP-activated protein kinase catalytic subunit alpha-1 (Homo sapiens) (Q13131 whole entry, looked up): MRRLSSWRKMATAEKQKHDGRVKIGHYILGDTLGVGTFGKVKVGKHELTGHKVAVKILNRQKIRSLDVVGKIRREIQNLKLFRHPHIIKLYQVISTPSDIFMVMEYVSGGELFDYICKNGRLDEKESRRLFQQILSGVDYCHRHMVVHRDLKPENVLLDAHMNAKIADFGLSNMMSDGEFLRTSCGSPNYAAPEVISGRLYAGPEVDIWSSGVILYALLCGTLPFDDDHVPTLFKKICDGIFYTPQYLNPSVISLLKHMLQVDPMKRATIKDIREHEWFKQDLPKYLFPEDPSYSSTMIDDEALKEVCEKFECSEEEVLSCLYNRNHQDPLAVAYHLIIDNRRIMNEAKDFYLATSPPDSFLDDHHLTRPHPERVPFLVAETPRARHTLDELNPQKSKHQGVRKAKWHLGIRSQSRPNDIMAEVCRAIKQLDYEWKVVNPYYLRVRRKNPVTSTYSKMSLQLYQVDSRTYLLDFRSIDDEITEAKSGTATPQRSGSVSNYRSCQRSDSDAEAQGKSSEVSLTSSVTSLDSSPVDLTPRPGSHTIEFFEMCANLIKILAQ

SMILES | inhibition [1] | inhibition [2] | inhibition [3] | inhibition [4] | inhibition [5] | inhibition [6] | inhibition [7] | inhibition [8] | inhibition [9] | inhibition [10] | inhibition [11] | inhibition [12] | inhibition [13] | inhibition [14] | inhibition [15] | inhibition [16] | inhibition [17] | inhibition [18] | inhibition [19] | inhibition [20]
CCS(=O)(=O)c1ccc(OC)c(Nc2ncc(-c3cccc(-c4ccccc4F)c3)o2)c1 | 0.75% | 1.23% | 0.04% | 1.37% | 1.29% | -0.5% | -0.32% | 0.4% | 0.95% | 1.79% | 1.37% | 1.73% | 2.9% | -0.47% | 0.8% | 0% | -0.51% | 0.44% | 0.18% | -1.21%
Fc1ccc(-c2ncn(CCCN3CCOCC3)c2-c2ccncc2)cc1 | -0.21% | -0.45% | 0.64% | 1.89% | -4.02% | -1.19% | -1.33% | 0.37% | -1.12% | 0.28% | 2.58% | 0.22% | 3.87% | 1.09% | 1.49% | 1.32% | -0.21% | 1.77% | 1.54% | 0.57%
FC(F)(F)c1cccc(Nc2nccc(-c3cnn4nc(-c5ccccc5)ccc34)n2)c1 | 0.82% | 2.37% | 2.67% | 1.96% | 1.95% | 2.7% | 1.72% | 1.9% | 1.87% | -0.41% | 2.89% | -0.22% | 4.2% | -0.11% | 4.72% | 1.87% | 2.68% | 0.17% | 0.28% | 0.97%
